{
  "source": "ChEMBL document CHEMBL1157539",
  "about": "“Thousands of chemical starting points for antimalarial lead identification” (Nature, 2010)",
  "data": [
    {"system": "HepG2", "experiment": "GSK_TCMDC: Percent inhibition of human HepG2 cell line. Test compounds present at 10uM.", "format": "functional", "units": {"Inhibition": "%"}, "values": [
      {"smiles": "Cc1cc(-c2ncc[nH]2)ccc1-c1ccc(C(=O)N2CCc3cc4c(cc32)C2(CCN(C)CC2)CO4)cc1.Cl", "Inhibition": 32},
      {"smiles": "CN1CCC(N(C)c2nccc(N3CCN(Cc4cncn4Cc4ccccc4)CC3)n2)CC1", "Inhibition": 15},
      {"smiles": "C[C@H](Cc1ccc(OCCCCCCOc2ccccc2)cc1)NC[C@H](O)c1cccc(Cl)c1.Cl", "Inhibition": 21}
    ]}
  ]
}
